Screening data from PubChem BioAssay.
Shown is part of a subset that was picked to be rich in hits.
MgrA DNA FP: alters Staphylococcus aureus MgrA binding to DNA; 84,000 compounds, 0.13% hits; AID 602314; inhibition, % (concentration not given with the values); fluorescence polarization; in the data active = inhibition above about 30%, passing the limit was not always enough;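 note: higher means less MgrA bound to DNA so lower polarization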
Each line names hits and unclear results; the compound was inactive in the other large screens.

CN1CC(C#N)=C(NC2CCCCC2)C1=O	none
O=C(O)C1Nc2c(I)cccc2C2C=CCC12 (stereo not drawn)	MgrA DNA FP 101
O=c1cc(O)c2sc3nc(-c4ccco4)cc(C(F)(F)F)c3c2[nH]1	MgrA DNA FP 88
CCOC(=O)c1cc(CC)sc1NC(=O)C(C)C	none
O=C(CSc1nnc(-c2ccoc2)c(-c2ccoc2)n1)c1ccc(-c2ccccc2)cc1	MgrA DNA FP 71
O=C(N/N=C/c1cc(Br)ccc1O)N/N=C/c1cc(Br)ccc1O	none
Cc1cccc(-c2nc(C#N)c(N(C)C)o2)c1	none
CN1C(=O)/C(=C/c2ccc(-c3ccc(C(=O)O)cc3)o2)c2ccccc21	none
CCSc1nc(C)c2cc(OC)ccc2n1	none
CS(=O)(=O)N/N=C/c1ccccc1	none
COc1ccc(NC(=O)c2c3c(nc4ccccc24)CCCC3)cc1	none
O=C(CC(C(=O)c1cccs1)c1ccsc1)c1cccs1 (stereo not drawn)	none
CCN(CCO)C(=O)CCN1C(=O)/C(=C/c2ccc(OC)c(OC)c2)SC1=S	none
O=C(NCCCO)Nc1ccc2nc(-c3ccco3)c(-c3ccco3)nc2c1	MgrA DNA FP 77
CCN1CCN(C(=S)NC)CC1	none
Cc1ccc2oc(-c3ccc(NC(=O)C(F)(F)F)cc3)nc2c1	none
Cc1ccc(NC(=O)CCc2cn(Cc3ccc(Cl)cc3)c3ccccc23)c(C)c1	none
N#C/C(=C\c1ccc(/C=C(\C#N)S(=O)(=O)c2ccccc2)cc1)S(=O)(=O)c1ccccc1	none
CC(=Nc1ccc(S(=O)(=O)N2CCOCC2)cc1)Nc1ccc(C(=O)O)c(O)c1	none
O=C(Nc1nc(-c2ccc(Br)s2)cs1)c1cc(=O)c2ccccc2o1	none
COC1CCC(C(=O)Nc2nc(-c3ccc4c(c3)CCN4S(C)(=O)=O)cs2)CC1 (stereo not drawn)	none
Cc1ccc(C(=O)CSc2ncn(-c3ccccc3)n2)c(C)c1	none
CC1=NN(c2cccc(C(=O)O)c2)C(=O)/C1=C\c1ccc(-c2ccc(Cl)c(C(=O)O)c2)o1	none
COc1ccc(N(/C=C2\Sc3ccccc3C2=O)C(=O)c2cccc(Cl)c2)cc1	none
Cc1ccc(N2C(=O)NC(=O)/C(=C/c3ccc(Br)o3)C2=O)cc1Cl	MgrA DNA FP 49
O=C(O)c1cccc(-c2ccc(/C=c3/sc4nc5ccccc5n4c3=O)o2)c1	MgrA DNA FP 44
CC(C)c1ccc(/C=C/C(=O)O)cc1	none
CC1CCCN(CNC(=O)c2ccccc2)C1 (stereo not drawn)	none
COC(=O)COc1ccc(/C=C2\C(=O)NC(=S)N(c3ccccc3)C2=O)cc1OC	none
COC(=O)C(C(=O)OC)C(Nc1ccccc1)c1ccccc1 (stereo not drawn)	MgrA DNA FP 101
O=C1c2ccccc2-c2nc(-c3ccccc3)cc3cccc1c23	none
O=C(CSc1nnc(-c2ccco2)c(-c2ccco2)n1)N1c2ccccc2Sc2ccc(Cl)cc21	none
CC(C)c1ccc(C2C(C#N)=C(N)C(C#N)(C#N)C3=CCN(C)CC32)cc1 (stereo not drawn)	none
CCc1ccc2nc(N3CCC(C(=O)NCc4ccccc4)CC3)sc2c1	none
O=C(Nc1ccc(Cl)cc1)c1cnn2c(C(F)F)cc(C3CC3)nc12	none
O=C(c1cccc2c1NC(c1ccc(Br)cc1)C1CC=CC21)N1CCOCC1 (stereo not drawn)	none
c1cc(CNc2ccc(N3CCCC3)cc2)ccn1	MgrA DNA FP 97
C#Cc1cccc(NCN2C(=O)c3ccccc3C2=O)c1	none
CSc1nc(N)n(-c2ncc(C(F)(F)F)cc2Cl)n1	none
O=S(=O)(Cc1nc(-c2ccc(Cl)cc2)cs1)c1ccc(Cl)cc1	none
Cn1c(SCC(=O)c2ccc(F)cc2)nnc1-c1ccco1	none
CN(C)/C=C/C=C/c1cc(=O)cc(/C=C/C=C/N(C)C)o1	MgrA DNA FP 100
CC(C)=C(NC(=O)c1ccccc1)C(=O)N(C)C	none
CCc1ccc2c(c1)c1nnc(SCC(=O)c3ccc(OC)cc3)nc1n2C	none
OC1CCN(Cc2cccc(Br)c2)CC1	none
Cn1c(-c2ccncc2)n[nH]c1=S	none
O=C(O)c1cc2c3c(c1)C1C=CCC1C(c1ccccc1)N3CC1CC=CC21 (stereo not drawn)	none
COC(=O)C(N=Cc1ccccc1)c1ccccc1 (stereo not drawn)	none
Cc1ccc(S(=O)(=O)Nc2ccc(Br)cc2C(NCC(=O)O)c2ccccc2)cc1 (stereo not drawn)	none
CCOc1ccc(N/C=C/C(=O)c2ccco2)cc1	none
O=C1OC(c2ccccc2)OC(=O)C1=Cc1cccc(OCc2ccccc2)c1 (stereo not drawn)	MgrA DNA FP 56
O=C(O)c1cc2c3c(c1)C1C=CCC1C(c1ccccc1F)N3CC1CC=CC21 (stereo not drawn)	MgrA DNA FP 74
Cc1cccc(N2C(=O)c3cccc4c(N5CCNCC5)ccc(c34)C2=O)c1	none
O=C(NCC(=O)c1cccs1)c1ccc(CSc2ccccc2)o1	none
CCc1ccc(Nc2nc(N)nc(-c3oc4ccccc4c3C)n2)cc1	none
COC(=O)C(NC(=O)Nc1ccccc1)C(C)C (stereo not drawn)	none
CC(Sc1nnnn1-c1ccccc1)C(=O)O (stereo not drawn)	none
CCOc1ccc(C(=O)CSc2nnc(-c3ccco3)c(-c3ccco3)n2)cc1NC(=O)CC	MgrA DNA FP 92
O=C1N=c2ccccc2=C1c1sc(=O)n(-c2ccccc2)c1O	none
O=C(Nc1ccc(N2CCOCC2)cc1)Nc1ccc2nc(-c3ccco3)c(-c3ccco3)nc2c1	none
CC(=O)Nc1c(=O)[nH]n2c(C)cc(C)nc12	none
COCCN1C(=O)/C(=C\c2ccc(OC(=O)C3C(C=C(Cl)Cl)C3(C)C)cc2)SC1=S (stereo not drawn)	none
Cc1ccc2c(c1)N(CC(N)=O)C(=O)CO2	none
O=C1COc2ccc(C(=O)CSc3nnc(-c4ccoc4)c(-c4ccoc4)n3)cc2N1	none
CC(C)c1ccc(S(=O)(=O)Nc2cc(SCC(=O)O)c(O)c3ccccc23)cc1	MgrA DNA FP 90
CC1(C)CC(=O)C2=C(C1)NC1=C(C(=O)CC(C)(C)C1)C2c1cccs1	none
Cc1ccc(S(=O)(=O)/C(C#N)=C/C2=Cc3ccccc3OC2)cc1	MgrA DNA FP 62
CC1=NN(c2cccc(C(=O)O)c2)C(=O)/C1=C\c1ccc(-c2cc([N+](=O)[O-])ccc2C)o1	none
CC(CC(=O)Nc1ccc(F)cc1)N1CCCC1 (stereo not drawn)	none
COc1ccc(Br)cc1C(=O)Nc1ccc(-c2nnc(-c3ccco3)o2)cc1	none
O=C1NC(=S)N/C1=C\c1cccc(OCc2ccc(F)cc2)c1	none
Nc1ncnc2c1ncn2CCO	none
CC(=O)Nc1ccc(C=Nc2ccc(C(C)C)cc2)cc1	none
Cc1ccc(N2C(=O)NC(=O)/C(=C/c3cc(Br)c(O)cc3O)C2=O)cc1	none
CC(C)c1ccc(NC(=O)CNS(=O)(=O)c2ccccc2)cc1	none
CC(C)(C)C1(C)OC(=O)C(=Cc2ccc(Br)o2)C(=O)O1 (stereo not drawn)	none
CC1=NN(c2cccc(C(=O)O)c2)C(=O)/C1=C/c1ccc(-c2cccc(Cl)c2C)o1	MgrA DNA FP 96
O=c1cc(O)c2sc3nc(-c4ccccc4)ccc3c2[nH]1	none
Cc1ccc2c(c1)c(C)cc(=O)n2CCC(=O)O	none
CCOC(=O)c1ccc2c(c1)C1C=CCC1C(c1ccc(Cl)cc1Cl)N2 (stereo not drawn)	none
O=C(CSc1nnc(-c2ccoc2)c(-c2ccoc2)n1)c1ccc(N2CCCC2=O)cc1	none
O=C(O)c1cccc(-n2cccc2)c1	none
O=C1c2ccccc2CC1Sc1nnc(-c2ccco2)c(-c2ccco2)n1 (stereo not drawn)	MgrA DNA FP 96
CN(C)Cc1cc(O)c(CN(C)C)cc1O	MgrA DNA FP 55
O=C1c2c(O)ccc(O)c2C(=O)c2c(NCCNCCO)ccc(NCCNCCO)c21	MgrA DNA FP 47
CCc1ccccc1NC(=O)CSc1nc2ncccc2[nH]1	none
NS(=O)(=O)c1ccc(N/C=C/C(=O)c2ccccc2)cc1	none
C=CCOc1cccc(C(=O)NCc2ccccc2)c1	none
